Measured values from the supplement of paper PMC10077471.
In all, about 1,900 compounds were measured (“excess over highest single agent (ExcessHSA) synergy score, 6x6 matrix”: median about -83, lowest 2% from about -370 on). The sample holds the lowest values, similar compounds and a random draw of the others, so the mix is not that of the screen.

System: NCI-H446
Experiment: excess over highest single agent (ExcessHSA) synergy score, 6x6 matrix; higher = less synergy (more negative = stronger synergy)
Conditions: 72 h; CellTiter-Glo viability

Row | SMILES | excess over highest single agent
1 | COc1cccc2nc(-c3cccs3)nc(NN3C(=O)C=C(C)C3=O)c12 + Cc1sc2c(c1C)C(c1ccc(Cl)cc1)=N[C@@H](CC(=O)OC(C)(C)C)c1nnc(C)n1-2 [NCGC00250412-19] | -408
2 | O=C1NC(=O)/C(=C/c2cccc(C(F)(F)F)c2)S1 + Cc1sc2c(c1C)C(c1ccc(Cl)cc1)=N[C@@H](CC(=O)OC(C)(C)C)c1nnc(C)n1-2 [NCGC00250412-19] | 75.6
3 | N[C@@H](Cc1ccc(O)c(O)c1)C(=O)O + Cc1sc2c(c1C)C(c1ccc(Cl)cc1)=N[C@@H](CC(=O)OC(C)(C)C)c1nnc(C)n1-2 [NCGC00250412-19] | 57.6
4 | CN(c1ncccc1CNc1nc(Nc2ccc3c(c2)CC(=O)N3)ncc1C(F)(F)F)S(C)(=O)=O + Cc1sc2c(c1C)C(c1ccc(Cl)cc1)=N[C@@H](CC(=O)OC(C)(C)C)c1nnc(C)n1-2 [NCGC00250412-19] | -151
5 | O=C(Nc1cccc(Nc2ncc(Br)c(NCCc3cnc[nH]3)n2)c1)N1CCCC1 + Cc1sc2c(c1C)C(c1ccc(Cl)cc1)=N[C@@H](CC(=O)OC(C)(C)C)c1nnc(C)n1-2 [NCGC00250412-19] | -166
6 | CS(=O)(=O)c1cccc(CNc2nc(Nc3ccc4c(c3)CCC(=O)N4)ncc2C(F)(F)F)c1 + Cc1sc2c(c1C)C(c1ccc(Cl)cc1)=N[C@@H](CC(=O)OC(C)(C)C)c1nnc(C)n1-2 [NCGC00250412-19] | 58.6
7 | Cn1cc(C2=C(c3c4n(c5ccccc35)CCC(CN)C4)C(=O)NC2=O)c2ccccc21 (configuration not stated) + Cc1sc2c(c1C)C(c1ccc(Cl)cc1)=N[C@@H](CC(=O)OC(C)(C)C)c1nnc(C)n1-2 [NCGC00250412-19] | -42.8
8 | COC(=O)c1ccc2c(C(=Nc3ccc(N(C)C(=O)CN4CCN(C)CC4)cc3)c3ccccc3)c(O)[nH]c2c1 + Cc1sc2c(c1C)C(c1ccc(Cl)cc1)=N[C@@H](CC(=O)OC(C)(C)C)c1nnc(C)n1-2 [NCGC00250412-19] | -229
9 | Clc1cccc(-n2nnnc2NCc2ccccc2Oc2ccccn2)c1Cl + Cc1sc2c(c1C)C(c1ccc(Cl)cc1)=N[C@@H](CC(=O)OC(C)(C)C)c1nnc(C)n1-2 [NCGC00250412-19] | -103
10 | Cn1c2cc([S+](C)[O-])sc2c2cnn(Cc3cccc(N)c3)c(=O)c21 (configuration not stated) + Cc1sc2c(c1C)C(c1ccc(Cl)cc1)=N[C@@H](CC(=O)OC(C)(C)C)c1nnc(C)n1-2 [NCGC00250412-19] | -110
11 | C/C=C(/C)C(=O)O[C@H]1C(C)=C[C@]23C(=O)[C@@H](C=C(CO)[C@@H](O)[C@]12O)[C@H]1[C@@H](C[C@H]3C)C1(C)C + Cc1sc2c(c1C)C(c1ccc(Cl)cc1)=N[C@@H](CC(=O)OC(C)(C)C)c1nnc(C)n1-2 [NCGC00250412-19] | 104
12 | CC(=O)Nc1sc2c(c1-c1nc3ccccc3s1)CNC2 + Cc1sc2c(c1C)C(c1ccc(Cl)cc1)=N[C@@H](CC(=O)OC(C)(C)C)c1nnc(C)n1-2 [NCGC00250412-19] | 354
13 | CNC(=O)c1ccc2c(C(=Nc3cccc(CN(C)C)c3)c3ccccc3)c(O)[nH]c2c1 + Cc1sc2c(c1C)C(c1ccc(Cl)cc1)=N[C@@H](CC(=O)OC(C)(C)C)c1nnc(C)n1-2 [NCGC00250412-19] | 93.9
14 | C[C@H](Cc1ccc(O)c(O)c1)[C@@H](C)Cc1ccc(O)c(O)c1 + Cc1sc2c(c1C)C(c1ccc(Cl)cc1)=N[C@@H](CC(=O)OC(C)(C)C)c1nnc(C)n1-2 [NCGC00250412-19] | -373
15 | O=C(O)C(O)Cc1ccc(O)c(O)c1 (configuration not stated) + Cc1sc2c(c1C)C(c1ccc(Cl)cc1)=N[C@@H](CC(=O)OC(C)(C)C)c1nnc(C)n1-2 [NCGC00250412-19] | -9.7
16 | N#CN=C(NCCCCCCOc1ccc(Cl)cc1)Nc1ccncc1 + Cc1sc2c(c1C)C(c1ccc(Cl)cc1)=N[C@@H](CC(=O)OC(C)(C)C)c1nnc(C)n1-2 [NCGC00250412-19] | -32.9
17 | COc1cc(C(C)C)c(Oc2cnc(NC(CO)CO)nc2N)cc1I + Cc1sc2c(c1C)C(c1ccc(Cl)cc1)=N[C@@H](CC(=O)OC(C)(C)C)c1nnc(C)n1-2 [NCGC00250412-19] | -119
18 | CO[C@H]1[C@H](O)[C@@H](O)[C@H](n2c3c(Cl)cccc3c3c4c(c5c6cccc(Cl)c6[nH]c5c32)C(=O)NC4=O)O[C@@H]1CO + Cc1sc2c(c1C)C(c1ccc(Cl)cc1)=N[C@@H](CC(=O)OC(C)(C)C)c1nnc(C)n1-2 [NCGC00250412-19] | -234
19 | CN1c2ccccc2C(=O)N2CCc3c([nH]c4ccccc34)[C@@H]21 + Cc1sc2c(c1C)C(c1ccc(Cl)cc1)=N[C@@H](CC(=O)OC(C)(C)C)c1nnc(C)n1-2 [NCGC00250412-19] | -226

Row | SMILES | excess over highest single agent
20 | COc1ccc(-c2ccc3ncc4c(c3c2)n(-c2ccc(N3CCNCC3)c(C(F)(F)F)c2)c(=O)n4C)cn1 + Cc1sc2c(c1C)C(c1ccc(Cl)cc1)=N[C@@H](CC(=O)OC(C)(C)C)c1nnc(C)n1-2 [NCGC00250412-19] | -20.2
21 | Oc1ccc(-c2ccc(-c3cc(Nc4cccc(CNC5CC5)c4)n[nH]3)cc2)c(O)c1 + Cc1sc2c(c1C)C(c1ccc(Cl)cc1)=N[C@@H](CC(=O)OC(C)(C)C)c1nnc(C)n1-2 [NCGC00250412-19] | 79.8
22 | Cc1c(CN2CCN(C(=O)[C@H](C)O)CC2)sc2c(N3CCOCC3)nc(-c3cnc(N)nc3)nc12 + Cc1sc2c(c1C)C(c1ccc(Cl)cc1)=N[C@@H](CC(=O)OC(C)(C)C)c1nnc(C)n1-2 [NCGC00250412-19] | -434
23 | Cc1c(CN2CCN(S(C)(=O)=O)CC2)sc2c(N3CCOCC3)nc(-c3cnc(N)nc3)nc12 + Cc1sc2c(c1C)C(c1ccc(Cl)cc1)=N[C@@H](CC(=O)OC(C)(C)C)c1nnc(C)n1-2 [NCGC00250412-19] | -334
24 | COC1=C(OC)C(=O)C(C/C=C(\C)CC/C=C(\C)CC/C=C(\C)CC/C=C(\C)CC/C=C(\C)CC/C=C(\C)CC/C=C(\C)CC/C=C(\C)CC/C=C(\C)CCC=C(C)C)=C(C)C1=O + Cc1sc2c(c1C)C(c1ccc(Cl)cc1)=N[C@@H](CC(=O)OC(C)(C)C)c1nnc(C)n1-2 [NCGC00250412-19] | -97.2
25 | CN(CC(=O)N(Cc1ccc(C2CCCCC2)cc1)c1ccc(C(=O)O)c(O)c1)S(=O)(=O)c1c(F)c(F)c(F)c(F)c1F + Cc1sc2c(c1C)C(c1ccc(Cl)cc1)=N[C@@H](CC(=O)OC(C)(C)C)c1nnc(C)n1-2 [NCGC00250412-19] | -91.4
26 | CN[C@H]1CCc2cc(OC)c(OC)c(OC)c2-c2ccc(OC)c(=O)cc21 + Cc1sc2c(c1C)C(c1ccc(Cl)cc1)=N[C@@H](CC(=O)OC(C)(C)C)c1nnc(C)n1-2 [NCGC00250412-19] | -167
27 | CC(C)(O)c1cc2nc(-c3cnc(N)nc3)nc(N3CCOCC3)c2s1 + Cc1sc2c(c1C)C(c1ccc(Cl)cc1)=N[C@@H](CC(=O)OC(C)(C)C)c1nnc(C)n1-2 [NCGC00250412-19] | -253
28 | Cc1ccc(-c2ncn(-c3ccc(Nc4nccc(-c5cccc(N6CCOCC6)c5)n4)cc3)n2)cn1 + Cc1sc2c(c1C)C(c1ccc(Cl)cc1)=N[C@@H](CC(=O)OC(C)(C)C)c1nnc(C)n1-2 [NCGC00250412-19] | -78.7
29 | C/C=C1\NC(=O)[C@H]2CSSCC/C=C/[C@H](CC(=O)N[C@H](C(C)C)C(=O)N2)OC(=O)[C@H](C(C)C)NC1=O + Cc1sc2c(c1C)C(c1ccc(Cl)cc1)=N[C@@H](CC(=O)OC(C)(C)C)c1nnc(C)n1-2 [NCGC00250412-19] | -38.7
30 | Cc1cnc(Nc2cccc(CN3CCOCC3)c2)nc1Nc1cccc(S(=O)(=O)NC(C)(C)C)c1 + Cc1sc2c(c1C)C(c1ccc(Cl)cc1)=N[C@@H](CC(=O)OC(C)(C)C)c1nnc(C)n1-2 [NCGC00250412-19] | 108
31 | Cc1nc(Nc2n[nH]c3c2CN(C(=O)N[C@H](CN(C)C)c2ccccc2)C3(C)C)c2sccc2n1 + Cc1sc2c(c1C)C(c1ccc(Cl)cc1)=N[C@@H](CC(=O)OC(C)(C)C)c1nnc(C)n1-2 [NCGC00250412-19] | -503
32 | C[C@@H](N)c1ccc(C(=O)Nc2ccnc3[nH]ccc23)cc1 + Cc1sc2c(c1C)C(c1ccc(Cl)cc1)=N[C@@H](CC(=O)OC(C)(C)C)c1nnc(C)n1-2 [NCGC00250412-19] | 125
33 | CNC(=O)c1c(-c2ccc(F)cc2)oc2cc(N(CCO)S(C)(=O)=O)c(C3CC3)cc12 + Cc1sc2c(c1C)C(c1ccc(Cl)cc1)=N[C@@H](CC(=O)OC(C)(C)C)c1nnc(C)n1-2 [NCGC00250412-19] | -113
34 | CCS(=O)(=O)Nc1ccc2[nH]c(O)c(C(=Nc3ccc(CN4CCCCC4)cc3)c3ccccc3)c2c1 + Cc1sc2c(c1C)C(c1ccc(Cl)cc1)=N[C@@H](CC(=O)OC(C)(C)C)c1nnc(C)n1-2 [NCGC00250412-19] | -393
35 | COc1cc(OC)c(NC(=O)Nc2cc(C)on2)cc1Cl + Cc1sc2c(c1C)C(c1ccc(Cl)cc1)=N[C@@H](CC(=O)OC(C)(C)C)c1nnc(C)n1-2 [NCGC00250412-19] | -142
36 | CC(=O)NCC(=O)N1[C@@H]2CC[C@H]1c1ccc(Nc3ncc(C(F)(F)F)c(NC4CCC4)n3)cc12 + Cc1sc2c(c1C)C(c1ccc(Cl)cc1)=N[C@@H](CC(=O)OC(C)(C)C)c1nnc(C)n1-2 [NCGC00250412-19] | -534
37 | OCc1ccc(-c2ccc(-c3ccc(CO)s3)o2)s1 + Cc1sc2c(c1C)C(c1ccc(Cl)cc1)=N[C@@H](CC(=O)OC(C)(C)C)c1nnc(C)n1-2 [NCGC00250412-19] | 33.9
